# Test results reported in PubChem BioAssay AID1159580 (chemical genetic matrix, 2015).
# The whole screen tested about 5,500 compounds, of which about 2,000 (36%) were called active. Another 18% or so got no clear call; they are omitted. The list shows a part of the results. Unmarked numbers belong to inactive results. Cut-off read from the data, not from the text of the source: active = normalized growth mostly below about 0.91 (no sharp cut-off); inconclusive = no clear call, values can overlap the other calls; inactive = mostly above about 0.92.
# Assay: chemical genetic growth profiling, strain panel (AID 1159580);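 note: tested at 20 µM; growth read once vehicle control cultures reached saturation at 30 °C; 1 = growth at the plate median or of vehicle wells; lower values mean less growth of the strain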
# Settings: growth OD
structure (smiles),measurement,setting,value
CCCCCCCCCCCC[C@H](C(=O)O)[C@@H](C)C(=O)O,normalized growth,"S. cerevisiae deletion strains, locus YJR075W, strain HOC1, stronger effect = lower value",1.07
same,normalized growth,"S. cerevisiae deletion strains, locus YKL009W, strain mrt4, stronger effect = lower value",0.946
same,normalized growth,"S. cerevisiae deletion strains, locus YKL068W, stronger effect = lower value",0.996
same,normalized growth,"S. cerevisiae deletion strains, locus YKL085W, strain MDH1 (second series), stronger effect = lower value",0.975
same,normalized growth,"S. cerevisiae deletion strains, locus YKL085W, strain MDH1, stronger effect = lower value",0.975
same,normalized growth,"S. cerevisiae deletion strains, locus YKL160W, strain elf1, stronger effect = lower value",1
same,normalized growth,"S. cerevisiae deletion strains, locus YKL190W, strain CNB1, stronger effect = lower value",0.99
same,normalized growth,"S. cerevisiae deletion strains, locus YKR001C, strain vps1, stronger effect = lower value",0.982
same,normalized growth,"S. cerevisiae deletion strains, locus YKR026C, strain gcn3, stronger effect = lower value",0.965
same,normalized growth,"S. cerevisiae deletion strains, locus YKR091W, strain srl3, stronger effect = lower value",0.974
same,normalized growth,"S. cerevisiae deletion strains, locus YLL001W, strain dnm1, stronger effect = lower value",1.01
same,normalized growth,"S. cerevisiae deletion strains, locus YLL026W, stronger effect = lower value",0.987
same,normalized growth,"S. cerevisiae deletion strains, locus YLL041C, strain sdh2, stronger effect = lower value",0.973
same,normalized growth,"S. cerevisiae deletion strains, locus YLR027C, strain aat2, stronger effect = lower value",0.992
same,normalized growth,"S. cerevisiae deletion strains, locus YLR039C, strain RIC1, stronger effect = lower value",1.04
same,normalized growth,"S. cerevisiae deletion strains, locus YLR058C, strain SHM2, stronger effect = lower value",0.994
same,normalized growth,"S. cerevisiae deletion strains, locus YLR102C, strain apc9, stronger effect = lower value",1.01
same,normalized growth,"S. cerevisiae deletion strains, locus YLR113W, strain HOG1, stronger effect = lower value",0.903
same,normalized growth,"S. cerevisiae deletion strains, locus YLR221C, strain rsa3, stronger effect = lower value",1
same,normalized growth,"S. cerevisiae deletion strains, locus YLR258W, strain gsy2, stronger effect = lower value",0.979
same,normalized growth,"S. cerevisiae deletion strains, locus YLR262C, strain YPT6 (second series), stronger effect = lower value",0.934
same,normalized growth,"S. cerevisiae deletion strains, locus YLR262C, strain YPT6, stronger effect = lower value",1.12
same,normalized growth,"S. cerevisiae deletion strains, locus YLR268W, strain sec22, stronger effect = lower value",1.02
same,normalized growth,"S. cerevisiae deletion strains, locus YLR320W, strain mms22, stronger effect = lower value",1.01
same,normalized growth,"S. cerevisiae deletion strains, locus YLR330W, strain CHS5, stronger effect = lower value",0.986
same,normalized growth,"S. cerevisiae deletion strains, locus YLR342W, strain FKS1 (second series), stronger effect = lower value",1.02
same,normalized growth,"S. cerevisiae deletion strains, locus YLR342W, strain FKS1, stronger effect = lower value",0.986
same,normalized growth,"S. cerevisiae deletion strains, locus YLR357W, strain rsc2, stronger effect = lower value",0.994
same,normalized growth,"S. cerevisiae deletion strains, locus YLR370C, strain arc18, stronger effect = lower value",0.975
same,normalized growth,"S. cerevisiae deletion strains, locus YLR371W, strain rom2, stronger effect = lower value",1.01
same,normalized growth,"S. cerevisiae deletion strains, locus YLR384C, strain iki3, stronger effect = lower value",0.974
same,normalized growth,"S. cerevisiae deletion strains, locus YLR418C, strain cdc73, stronger effect = lower value",1.02
same,normalized growth,"S. cerevisiae deletion strains, locus YML016C, strain PPZ1, stronger effect = lower value",0.982
same,normalized growth,"S. cerevisiae deletion strains, locus YML032C, strain rad52, stronger effect = lower value",1.01
same,normalized growth,"S. cerevisiae deletion strains, locus YML120C, strain ndi1, stronger effect = lower value",0.991
same,normalized growth,"S. cerevisiae deletion strains, locus YML124C, strain tub3, stronger effect = lower value",0.998
same,normalized growth,"S. cerevisiae deletion strains, locus YMR058W, strain fet3, stronger effect = lower value",0.998
same,normalized growth,"S. cerevisiae deletion strains, locus YMR078C, strain ctf18, stronger effect = lower value",0.995
same,normalized growth,"S. cerevisiae deletion strains, locus YMR125W, strain sto1, stronger effect = lower value",0.98
same,normalized growth,"S. cerevisiae deletion strains, locus YMR129W, stronger effect = lower value",0.971
same,normalized growth,"S. cerevisiae deletion strains, locus YMR205C, strain PFK2, stronger effect = lower value",1
same,normalized growth,"S. cerevisiae deletion strains, locus YMR223W, strain ubp8, stronger effect = lower value",1.03
same,normalized growth,"S. cerevisiae deletion strains, locus YMR231W, strain pep5, stronger effect = lower value",0.927 (active)
same,normalized growth,"S. cerevisiae deletion strains, locus YMR263W, strain SAP30, stronger effect = lower value",0.996
same,normalized growth,"S. cerevisiae deletion strains, locus YMR307W, strain GAS1, stronger effect = lower value",1.06
same,normalized growth,"S. cerevisiae deletion strains, locus YNL067W, strain RPL9B, stronger effect = lower value",1.01
same,normalized growth,"S. cerevisiae deletion strains, locus YNL071W, strain lat1, stronger effect = lower value",0.968
same,normalized growth,"S. cerevisiae deletion strains, locus YNL128W, strain TEP1, stronger effect = lower value",1.01
same,normalized growth,"S. cerevisiae deletion strains, locus YNL153C, strain GIM3, stronger effect = lower value",0.994
same,normalized growth,"S. cerevisiae deletion strains, locus YNL183C, strain NPR1, stronger effect = lower value",0.91
same,normalized growth,"S. cerevisiae deletion strains, locus YNL209W, strain ssb2, stronger effect = lower value",0.995
same,normalized growth,"S. cerevisiae deletion strains, locus YNL233W, strain BNI4, stronger effect = lower value",1
same,normalized growth,"S. cerevisiae deletion strains, locus YNL248C, strain rpa49, stronger effect = lower value",1
same,normalized growth,"S. cerevisiae deletion strains, locus YNL250W, strain rad50, stronger effect = lower value",1.02
same,normalized growth,"S. cerevisiae deletion strains, locus YNL271C, strain bni1, stronger effect = lower value",1.01
same,normalized growth,"S. cerevisiae deletion strains, locus YNL298W, strain CLA4, stronger effect = lower value",0.972
same,normalized growth,"S. cerevisiae deletion strains, locus YNL307C, strain MCK1, stronger effect = lower value",1.01
same,normalized growth,"S. cerevisiae deletion strains, locus YNL322C, strain KRE1 (second series), stronger effect = lower value",0.968
same,normalized growth,"S. cerevisiae deletion strains, locus YNL322C, strain KRE1, stronger effect = lower value",0.989
same,normalized growth,"S. cerevisiae deletion strains, locus YNR049C, strain mso1, stronger effect = lower value",0.979
same,normalized growth,"S. cerevisiae deletion strains, locus YNR052C, strain pop2, stronger effect = lower value",1.02
same,normalized growth,"S. cerevisiae deletion strains, locus YOL006C, strain TOP1, stronger effect = lower value",1.04
same,normalized growth,"S. cerevisiae deletion strains, locus YOL012C, strain htz1",1.2
same,normalized growth,"S. cerevisiae deletion strains, locus YOL147C, strain pex11, stronger effect = lower value",0.997
same,normalized growth,"S. cerevisiae deletion strains, locus YOR001W, strain rrp6, stronger effect = lower value",0.984
same,normalized growth,"S. cerevisiae deletion strains, locus YOR061W, strain CKA2, stronger effect = lower value",0.994
same,normalized growth,"S. cerevisiae deletion strains, locus YOR069W, strain VPS5, stronger effect = lower value",0.989
same,normalized growth,"S. cerevisiae deletion strains, locus YOR070C, strain gyp1, stronger effect = lower value",0.987
same,normalized growth,"S. cerevisiae deletion strains, locus YOR080W, strain dia2, stronger effect = lower value",0.962
same,normalized growth,"S. cerevisiae deletion strains, locus YOR083W, strain WHI5, stronger effect = lower value",1.01
same,normalized growth,"S. cerevisiae deletion strains, locus YOR106W, strain vam3, stronger effect = lower value",1.02
same,normalized growth,"S. cerevisiae deletion strains, locus YOR136W, strain idh2, stronger effect = lower value",1.03
same,normalized growth,"S. cerevisiae deletion strains, locus YOR144C, strain elg1, stronger effect = lower value",1
same,normalized growth,"S. cerevisiae deletion strains, locus YOR184W, strain ser1, stronger effect = lower value",1.04
same,normalized growth,"S. cerevisiae deletion strains, locus YOR231W, strain MKK1, stronger effect = lower value",0.963
same,normalized growth,"S. cerevisiae deletion strains, locus YOR265W, strain rbl2, stronger effect = lower value",0.985
same,normalized growth,"S. cerevisiae deletion strains, locus YOR270C, strain vph1, stronger effect = lower value",1.02
same,normalized growth,"S. cerevisiae deletion strains, locus YOR290C, strain snf2, stronger effect = lower value",1
same,normalized growth,"S. cerevisiae deletion strains, locus YOR316C, strain cot1, stronger effect = lower value",1.01
same,normalized growth,"S. cerevisiae deletion strains, locus YPL051W, strain arl3, stronger effect = lower value",0.983
same,normalized growth,"S. cerevisiae deletion strains, locus YPL055C, strain LGE1, stronger effect = lower value",1.03
same,normalized growth,"S. cerevisiae deletion strains, locus YPL078C, strain atp4, stronger effect = lower value",0.971
same,normalized growth,"S. cerevisiae deletion strains, locus YPL106C, strain sse1, stronger effect = lower value",0.952
same,normalized growth,"S. cerevisiae deletion strains, locus YPL240C, strain hsp82, stronger effect = lower value",0.973
same,normalized growth,"S. cerevisiae deletion strains, locus YPL241C, strain CIN2, stronger effect = lower value",0.99
same,normalized growth,"S. cerevisiae deletion strains, locus YPL256C, strain CLN2, stronger effect = lower value",0.949
same,normalized growth,"S. cerevisiae deletion strains, locus YPR119W, strain clb2, stronger effect = lower value",0.986
same,normalized growth,"S. cerevisiae deletion strains, locus YPR141C, strain kar3, stronger effect = lower value",1.03
same,normalized growth,"S. cerevisiae deletion strains, locus YPR163C, strain tif3, stronger effect = lower value",1.02
same,normalized growth,"S. cerevisiae deletion strains, locus YPR167C, strain met16, stronger effect = lower value",1.01
same,normalized growth,"S. cerevisiae deletion strains, strain wtn01, stronger effect = lower value",1.01
same,normalized growth,"S. cerevisiae strains, strain wild type, stronger effect = lower value",0.992
